Measurements from PubChem BioAssay (NCI).
“And” between values parts separate entries of the source, which are not always exact repeats. Identical values can stand only once. This is part of a sample that, as a whole, favours compounds with a hit. Of some 79,000 tested, about 15% had one in any assay. A structure can be active in one record and inactive in another. The source made the active and inactive calls. Rule as the data show it: active = growth inhibition above about 70%; inactive = the rest.

How the values were obtained:
[1] = NCI Yeast Anticancer Drug Screen. Data for the rad14 strain (AID 159);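 also: 0% = growth of vehicle-treated control cultures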; details: S. cerevisiae rad14 strain growth inhibition, stronger effect = higher value
Summary of the method: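 Yeast cells carrying a defined DNA-repair defect were exposed to compounds, and growth inhibition was calculated relative to vehicle-treated control cultures.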

[2] = NCI Yeast Anticancer Drug Screen. Data for the sgs1 mgt1 strain (AID 161);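 also: 0% = growth of cultures given vehicle only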; details: S. cerevisiae sgs1 mgt1 strain, stronger effect = higher value
Summary of the method: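 Genetically altered yeast, compound exposure, growth inhibition relative to vehicle.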

[3] = NCI Yeast Anticancer Drug Screen. Data for the CLN2oe strain (AID 163);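 also: 0% = growth of vehicle-only control cultures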; details: S. cerevisiae CLN2oe strain, stronger effect = higher value
Summary of the method: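 Here, growth inhibition in a cell-cycle-altered yeast strain after compound exposure was quantified against vehicle control growth.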

[4] = NCI Yeast Anticancer Drug Screen. Data for the cln2 rad14 strain (AID 165);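 also: 0% = growth equal to vehicle treated cultures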; details: S. cerevisiae cln2 rad14 strain, stronger effect = higher value
Summary of the method: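 Growth of compound-exposed yeast (cln2 rad14 genotype) measured and expressed as inhibition relative to vehicle.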

[5] = NCI Yeast Anticancer Drug Screen. Data for the bub3 strain (AID 167); details: S. cerevisiae bub3 mutant strain, stronger effect = higher value
Summary of the method: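 Compounds were applied to a genetically altered yeast strain carrying a cell-cycle control defect. Growth inhibition was scored against vehicle-treated controls.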

[6] = NCI Yeast Anticancer Drug Screen. Data for the wt2 strain (AID 169);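 also: 0% = growth of vehicle-treated yeast cultures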; details: S. cerevisiae wt2 strain growth inhibition, stronger effect = higher value
Summary of the method: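 Genetically defined yeast strains from a DNA-repair/cell-cycle panel were used. Compound-exposed yeast growth was measured, and the inhibition was calculated relative to vehicle treatment.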

[7] = NCI Yeast Anticancer Drug Screen. Data for the mlh1 strain (AID 171);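 also: 0% = growth of vehicle-treated control cultures of the same strain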; details: S. cerevisiae mlh1 strain growth inhibition, stronger effect = higher value
Summary of the method: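 Here the genetically defined yeast mutant is grown with each compound, and the extent to which its growth falls below that of vehicle-exposed cells is reported.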

[8] = NCI Yeast Anticancer Drug Screen. Data for the sgs1 strain (AID 173);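 also: 0% = growth of vehicle-only control cultures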; details: S. cerevisiae sgs1 mutant, stronger effect = higher value
Summary of the method: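 Relative growth inhibition, referenced to vehicle, was determined in a yeast strain with a defined alteration affecting DNA damage repair or cell cycle control after compound exposure.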

[9] = NCI Yeast Anticancer Drug Screen. Data for the mlh1 rad18 strain (AID 175); details: S. cerevisiae mlh1 rad18 strain growth inhibition, stronger effect = higher value
Summary of the method: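 In this whole-cell yeast screen, a strain with altered DNA damage repair is challenged with compound, and its growth is measured against matched vehicle-treated controls.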

[10] = NCI Yeast Anticancer Drug Screen. Data for the rad18 strain (AID 177); details: S. cerevisiae rad18 mutant growth inhibition, stronger effect = higher value
Summary of the method: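 Screen uses a yeast strain with a defined lesion in DNA damage repair; compound effect is read as loss of growth compared to untreated vehicle cultures.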

[11] = NCI Yeast Anticancer Drug Screen. Data for the wt1 strain (AID 149);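 also: 0% = growth of vehicle-treated wt1 cultures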; details: S. cerevisiae wt1 strain (SPY 50644) growth inhibition, stronger effect = higher value
Summary of the method: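 Yeast wt1 strain exposed to compounds; growth inhibition measured relative to vehicle-treated controls.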

[12] = NCI Yeast Anticancer Drug Screen. Data for the rad50EPP+ strain (AID 151);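 also: 0% = growth of vehicle-treated control cultures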; details: S. cerevisiae rad50 mutant strain, stronger effect = higher value
Summary of the method: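 One strain with a rad50 alteration (rad50EPP+) was compound-treated, its growth then compared to that of vehicle controls.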

[13] = NCI Yeast Anticancer Drug Screen. Data for the mgt1 strain (AID 153); details: S. cerevisiae mgt1 mutant growth inhibition, stronger effect = higher value
Summary of the method: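 After exposure of the mgt1 yeast mutant to compound, growth was measured and reported as inhibition compared with vehicle controls.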

[14] = NCI Yeast Anticancer Drug Screen. Data for the rad50 strain (AID 155);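 also: 0% = growth of vehicle-only cultures of the same strain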; details: S. cerevisiae rad50 strain growth inhibition, stronger effect = higher value
Summary of the method: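 Yeast carrying a defined DNA repair defect were exposed to test compounds, and growth was compared with vehicle-treated controls to give percent inhibition.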

[15] = NCI Yeast Anticancer Drug Screen. Data for the mec2-1 strain (AID 157); details: S. cerevisiae mec2-1 strain, stronger effect = higher value
Summary of the method: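 Test agents were screened against the mec2-1 yeast strain, with defined DNA repair or cell cycle alteration. Growth was scored as inhibition against vehicle-only controls.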

[16] = at 5.0 µM (retest, dose inferred, filed as 0.5)
[17] = at 50.0 µM (retest, dose inferred, filed as 5.0)

Measured: growth inhibition

Nc1nc(N)c(-c2ccc(Cl)c(Cl)c2)c(CP(Cl)(Cl)(Cl)Br)n1
active: [2]; [17] 82% | [5]; [17] 78% | [6]; at 33.0 µM 80% | [6]; at 100.0 µM 94% | [7]; at 100.0 µM 88% | [8]; at 33.0 µM 74% | [8]; at 100.0 µM 92% | [9]; [17] 88% | [10]; at 11.0 µM 75% | [10]; at 33.0 µM 79% | [10]; at 100.0 µM 74%
inactive: [1]; at 100.0 µM 54% | [2]; [16] 30% | [2]; at 50.0 µM 63.6% | [3]; at 1.2 µM -2% | [3]; at 3.7 µM -6% | [3]; at 11.0 µM -9% | [3]; at 33.0 µM -2% | [3]; at 100.0 µM 10% | [4]; [16] 0% | [4]; [17] 22% | [4]; at 50.0 µM 9.75% | [5]; at 1.2 µM 10% | [5]; at 3.7 µM 23% | [5]; [16] 45% | [5]; at 11.0 µM 42% | [5]; at 33.0 µM 56% | [5]; at 50.0 µM 51.4% | [5]; at 100.0 µM 55% | [6]; at 1.2 µM 7% | [6]; at 3.7 µM 18% | [6]; at 11.0 µM 56% | [7]; at 1.2 µM -8% | [7]; at 3.7 µM -2% | [7]; at 11.0 µM 7% | [7]; at 33.0 µM 48% | [8]; at 1.2 µM -1% | [8]; at 3.7 µM 6% | [8]; at 11.0 µM 49% | [9]; [16] 64% | [9]; at 50.0 µM 58.4% | [10]; at 1.2 µM 13% | [10]; at 3.7 µM 45%

C/C(=N\O)c1ccc2ccc3ccccc3c2c1
inactive: [11]; at 1.2 µM -4% | [11]; at 3.7 µM -5% | [11]; at 11.0 µM -9% | [11]; at 33.0 µM 7% | [12]; at 1.2 µM 12% | [12]; at 3.7 µM 35% | [13]; at 1.2 µM 1% | [13]; at 3.7 µM 0% | [13]; at 11.0 µM 2% | [13]; at 33.0 µM 37% | [14]; at 1.2 µM 4% | [14]; at 3.7 µM 12% | [14]; [16] -142% and 7% | [14]; at 11.0 µM 68% | [15]; at 1.2 µM 0% | [15]; at 3.7 µM 1% | [15]; [16] -43% and -1% | [15]; at 11.0 µM 15% | [15]; at 33.0 µM 30% | [15]; [17] -2% and 31% | [1]; at 1.2 µM 2% | [1]; at 3.7 µM 12% | [1]; at 11.0 µM 22% | [1]; at 33.0 µM 41% | [2]; [16] -60% and 0% | [2]; [17] 53% and 65% | [3]; at 1.2 µM -1% | [3]; at 3.7 µM 2% | [3]; at 11.0 µM 6% | [3]; at 33.0 µM 28% | [4]; [16] -49% and -8% | [4]; [17] 12% and 31% | [5]; at 1.2 µM 4% | [5]; at 3.7 µM 3% | [5]; [16] -50% and 1% | [5]; at 11.0 µM 29% | [7]; at 1.2 µM 3% | [7]; at 3.7 µM -3% | [7]; at 11.0 µM 7% | [7]; at 33.0 µM 61% | [8]; at 1.2 µM -2% | [8]; at 3.7 µM -3% | [8]; at 11.0 µM 33% | [9]; [16] -113% and 3% | [10]; at 1.2 µM 5% | [10]; at 3.7 µM 13% | [10]; at 11.0 µM 52%
94.5% (active) and 56.8% (inactive): [5]; at 50.0 µM
93.7% (active) and 7.85% (inactive): [15]; at 50.0 µM
85% (active) and 65% (inactive): [14]; [17]
75% (active) and 64% (inactive): [9]; [17]
77.6% (active) and 30.2% (inactive): [4]; at 50.0 µM
active: [11]; at 100.0 µM 93% | [12]; at 11.0 µM 74% | [12]; at 33.0 µM 90% | [12]; at 100.0 µM 94% | [13]; at 100.0 µM 94% | [14]; at 33.0 µM 95% | [14]; at 50.0 µM 96.3% and 78.3% | [14]; at 100.0 µM 97% | [15]; at 100.0 µM 94% | [1]; at 100.0 µM 94% | [2]; at 50.0 µM 93.1% and 80.3% | [3]; at 100.0 µM 87% | [5]; at 33.0 µM 78% | [5]; [17] 72% | [5]; at 100.0 µM 94% | [7]; at 100.0 µM 90% | [8]; at 33.0 µM 80% | [8]; at 100.0 µM 95% | [9]; at 50.0 µM 96.2% and 82.8% | [10]; at 33.0 µM 92% | [10]; at 100.0 µM 94%

CC1CC(Br)C(=O)O1 (centres undefined)
active: [11]; at 100.0 µM 88% | [12]; at 33.0 µM 88% | [12]; at 100.0 µM 89% | [13]; at 100.0 µM 86% | [14]; at 33.0 µM 74% | [14]; [17] 95% | [14]; at 50.0 µM 86.7% | [14]; at 100.0 µM 89% | [15]; at 33.0 µM 95% | [15]; [17] 98% | [15]; at 50.0 µM 92.2% | [15]; at 100.0 µM 95% | [1]; at 100.0 µM 85% | [2]; [17] 77% | [2]; at 50.0 µM 87.8% | [3]; at 33.0 µM 95% | [3]; at 100.0 µM 96% | [4]; [17] 86% | [4]; at 50.0 µM 84.8% | [5]; at 11.0 µM 74% | [5]; at 33.0 µM 96% | [5]; [17] 98% | [5]; at 50.0 µM 88.5% | [5]; at 100.0 µM 97% | [6]; at 100.0 µM 86% | [7]; at 33.0 µM 79% | [7]; at 100.0 µM 90% | [8]; at 100.0 µM 88% | [9]; [17] 97% | [9]; at 50.0 µM 83.8% | [10]; at 100.0 µM 88%
inactive: [11]; at 1.2 µM -48% | [11]; at 3.7 µM -49% | [11]; at 11.0 µM -22% | [11]; at 33.0 µM 67% | [12]; at 1.2 µM 12% | [12]; at 3.7 µM 11% | [12]; at 11.0 µM 34% | [13]; at 1.2 µM -52% | [13]; at 3.7 µM -49% | [13]; at 11.0 µM -24% | [13]; at 33.0 µM 69% | [14]; at 1.2 µM -67% | [14]; at 3.7 µM -55% | [14]; [16] -14% | [14]; at 11.0 µM -34% | [15]; at 1.2 µM -30% | [15]; at 3.7 µM -18% | [15]; [16] 1% | [15]; at 11.0 µM 31% | [1]; at 1.2 µM -49% | [1]; at 3.7 µM -42% | [1]; at 11.0 µM -30% | [1]; at 33.0 µM 58% | [2]; [16] 9% | [3]; at 1.2 µM -44% | [3]; at 3.7 µM -44% | [3]; at 11.0 µM -13% | [4]; [16] 39% | [5]; at 1.2 µM 8% | [5]; at 3.7 µM 22% | [5]; [16] 44% | [6]; at 1.2 µM -52% | [6]; at 3.7 µM -40% | [6]; at 11.0 µM -25% | [6]; at 33.0 µM 30% | [7]; at 1.2 µM -54% | [7]; at 3.7 µM -51% | [7]; at 11.0 µM -18% | [8]; at 1.2 µM -41% | [8]; at 3.7 µM -40% | [8]; at 11.0 µM -31% | [8]; at 33.0 µM 68% | [9]; [16] -9% | [10]; at 1.2 µM -57% | [10]; at 3.7 µM -50% | [10]; at 11.0 µM -28% | [10]; at 33.0 µM 69%
